# TLR9-MyD88 block = TLR9-MyD88 interaction inhibition | Q9NR96+Q99836 | CHO BLA complementation TLR9-MyD88, CCF4 FRET ratio | inhibition, % at 4.98 µM | 340,000 tested, 0.21% active;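 active = inhibition above the mean over all tested compounds plus 3 SD, cut at about 21% in these data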;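 also: 0% = DMSO only wells and 100% = clavulanate BLA inhibitor control wells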
# Myeloid diff MLP = promotes myeloid progenitor differentiation; ER-HoxA9 myeloid progenitors, lysozyme-GFP differentiation, flow cytometry; calls only at 10 µM; 360,000 tested, 1% active;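 active = normalized GFP-positive differentiation at or above the plate's own cutoff, the solvent-only control mean plus 3 SD; inconclusive = no clear call, values can overlap the other calls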;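 also: cells exposed to compound for four days before flow analysis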
# NOD2 RIPK2 PPI = NOD2-RIPK2 protein interaction inhibition; CHO BLA complementation NOD2-RIPK2, CCF4 ratio; 360,000 tested, 0.38% active; AID 624267; inhibition, % at 4.98 µM; O43353; in the data active = inhibition above about 21%;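 also: 0% = vehicle only and 100% = reference blocker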
# TLR4-MyD88 BLA = inhibitors of human TLR4-MyD88 binding; O00206+Q99836; HeLa CL3-4 TLR4/MyD88 BLA complementation, FRET ratio; inhibition, % at 8.4 µM; 200,000 tested, 0.18% active; in the data active = inhibition above about 25%;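 also: 0% = vehicle and 100% = reference inhibitor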
# ABCB6 inh 2 = human ABCB6 transporter inhibition. 360,000 tested, 0.19% active. AID 602162. fluorescence ratio to DMSO, % at 10 µM. K562-ABCB6 porphyrin accumulation, flow cytometry, 1 h; hits give low values. Q9NP58;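 active = fluorescence ratio to DMSO below 75%, the collection mean minus 3 SD; inconclusive = too few cells collected in the well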;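 also: signal is porphyrin accumulated inside mitochondria; 100% equals median channel fluorescence of DMSO control wells; lower ratio means ABCB6 inhibition with less porphyrin fluorescence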
# NOD2-RIPK2 conf = confirmation of human NOD2-RIPK2 interaction inhibitors. CHO cells, NOD2-RIPK2 BLA complementation, CCF4 FRET. 1,200 tested, 70% active. AID 624370. shares compounds with NOD2 RIPK2 PPI. inhibition, % at 4.98 µM;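 active = mean inhibition across replicates above a set limit taken from the earlier primary screen, cut at about 21% in these data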;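 also: 0% = DMSO-only wells and the high end = clavulanate BLA-blocked wells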
# NOD2 BLA counter = counter-screen for NOD2-RIPK2 interaction inhibitors: BLA reporter; shares compounds with NOD2 RIPK2 PPI; CHO BLA reporter, CCF4 FRET ratio, counterscreen; inhibition, % at 4.98 µM; 1,200 tested, 57% active; AID 624371;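 active = mean inhibition above the low-control mean inhibition plus three low-control SD, cut at about 11% in these data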;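 also: 0% = DMSO only wells and 100% = clavulanate high control wells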
# The depositor's hits bear a star; i = inactive; ? = inconclusive; nt = no result shown. Most compounds without a hit are left out; they make up all but 1.7% or so of the library.
SMILES,TLR9-MyD88 block,Myeloid diff MLP,NOD2 RIPK2 PPI,TLR4-MyD88 BLA,ABCB6 inh 2,NOD2-RIPK2 conf,NOD2 BLA counter
Cc1ccc(/C=N/NC(=O)Cn2nnc(N)n2)cc1,1,i,11,nt,105,nt,nt
CC(=O)C1=C(C)NC(SCC(=O)c2ccc(F)cc2)=C(C#N)C1c1ccco1 (centres undefined),11,i,3,1,104,nt,nt
O=C(Nc1ccnc(=O)[nH]1)c1sc2ccccc2c1Cl,-16,i,-6,nt,101,nt,nt
Cc1ccc(/C=N/Nc2ccnc3cc(Cl)ccc23)c(C)c1,19,?,21*,-11,99,30*,42*
CC(NCc1ccc(OCc2ccc(Cl)cc2)cc1)C(O)c1ccccc1 (centres undefined),-2,i,23*,5,94,20,9
CCOC(=O)C1CCN(Cc2ccc(F)cc2F)CC1,0,i,-9,-15,104,nt,nt
CN1C(=O)c2cccc3c(S(=O)(=O)N(C)C)ccc1c23,10,i,22*,nt,89,11,16*
CN1CCN(c2ccc(NC(=O)c3ccc([N+](=O)[O-])o3)cc2Cl)CC1,9,?,23*,nt,96,20,17*
Cc1cccc(CS(=O)(=O)c2ncc(Cl)c(C(=O)NCc3ccc4c(c3)OCO4)n2)c1,0,i,39*,nt,97,42*,10
CCOC(=O)C1CCCN(S(=O)(=O)c2ccc3c4c(cccc24)C(=O)N3CC)C1 (centres undefined),6,i,27*,nt,86,25*,25*
Cc1cc(C)cc(NC(=O)COC(=O)CCCC2=NS(=O)(=O)c3ccccc3N2)c1,2,i,-5,-7,105,nt,nt
O=C1N/C(=C/c2ccc(N3CCOCC3)o2)C(=O)N1c1cccc(Cl)c1,11,nt,33*,11,113,22*,9
Cc1ccc(CN2CCN(Cc3cnc(C)s3)CC2CCO)cc1 (centres undefined),7,i,10,-2,95,nt,nt
O=C1OCCN1C(=O)[C@H]1[C@H](c2ccccc2)C(c2cccc(Cl)c2)=NN1c1ccccc1,-14,i,27*,nt,104,14,38*
CC(=O)Nc1ccc(NC(=O)C(C)OC(=O)CNS(=O)(=O)c2cccc(Cl)c2)cc1 (centres undefined),-10,i,4,8,97,nt,nt
Cc1ccc(N(Cc2cc3ccccc3[nH]c2=O)S(=O)(=O)c2ccccc2)cc1,2,i,-6,1,92,nt,nt
COC1=C(OC)C(=O)C(Sc2ccc3ccccc3c2)=CC1=O,20,nt,25*,nt,93,70*,31*
COc1ccc(Br)cc1C(=O)Nc1ccc(C(=O)NCC(C)C)cc1,-4,i,-1,4,105,nt,nt
C=CCn1c(-c2oc3nc(-c4ccccc4)cc(-c4ccccc4)c3c2N)n[nH]c1=S,1,i,34*,8,102,87*,88*
O=C(NC1CCCCC1)C(c1ccncc1)n1c(=O)c(-c2cc3ccccc3[nH]2)nc2ccccc21 (centres undefined),nt,i,53*,nt,nt,48*,68*
COc1cccc(/C=C2\Oc3cc(OCC(=O)N4CCC[C@H]4C(=O)O)ccc3C2=O)c1,-8,i,2,nt,97,nt,nt
Cc1cc(NC(=O)CSc2nnc(-c3ccccc3Cl)o2)no1,3,i,47*,nt,97,-3,-1
CN(C(=O)Nc1cnccc1C(F)(F)F)C1CCCCC1,-4,i,-2,nt,98,nt,nt
CCOC(=O)/C(C#N)=C\c1ccc(O)c(OC)c1,11,i,9,3,104,nt,nt
Cc1ccc(-c2cc(-c3n[nH]c(=S)o3)c3ccccc3n2)cc1,7,i,22*,4,95,10,7
SMILES,TLR9-MyD88 block,Myeloid diff MLP,NOD2 RIPK2 PPI,TLR4-MyD88 BLA,ABCB6 inh 2,NOD2-RIPK2 conf,NOD2 BLA counter
Cc1ccccc1N1CCN(C2CCCN(C(=O)c3csc(C(C)C)n3)C2)CC1 (centres undefined),-7,i,6,nt,100,nt,nt
O=P(CCCCCCCCCP(=O)(c1ccccc1)c1ccccc1)(c1ccccc1)c1ccccc1,3,i,22*,0,88,16,3
CC(=O)Oc1ccccc1C(=O)C=Cc1cccc([N+](=O)[O-])c1,7,nt,60*,nt,85,71*,-5
Cn1cc(/C=C/C(=O)c2ccccc2)c2ccccc21,10,i,25*,nt,93,25*,28*
CC[C@H]1CN2CCc3cc(OC)c(OC)cc3C2C[C@@H]1C[C@H]1NCCc2cc(OC)c(OC)cc21 (some centres undefined),3,?,23*,nt,96,27*,-8
COc1cccc(-c2c(C(=O)N/N=C/c3ccc(C)o3)nnn2-c2nonc2N)c1,6,i,0,nt,94,nt,nt
CC1CC(C)CN(C(=O)c2cccc(N3C(=O)c4ccccc4C3=O)c2)C1 (centres undefined),-17,i,0,nt,99,nt,nt
CS(=O)(=O)c1ccc(S(=O)CC(=O)OCc2ccccc2)c([N+](=O)[O-])c1 (centres undefined),12,?,25*,16,108,56*,25*
CCN1CCN(S(=O)(=O)c2ccc(Cl)c(C(=O)NCc3ccco3)c2)CC1,-1,i,-3,nt,98,nt,nt
NC(=O)Nc1ccc(C(=O)OCC(=O)Nc2sccc2C(N)=O)cc1,0,i,-3,nt,96,nt,nt
Nc1c(N(CCCO)C(=O)C2CCCCC2)c(=O)[nH]c(=O)n1Cc1ccccc1,-1,i,-11,nt,92,nt,nt
O=[N+]([O-])c1cc(Br)c(Nc2ccccc2)c([N+](=O)[O-])c1,9,?,41*,nt,98,58*,-8
CCOC(=O)C1CCCN(Cc2nc(Cc3ccccc3Cl)no2)C1 (centres undefined),9,i,-5,-2,93,nt,nt
CCN(CC)CCC(=O)N1C/C(=C/c2ccccc2)C(=O)/C(=C\c2ccccc2)C1,11,?,24*,nt,95,47*,-1
COc1ccc(C(C(=O)NC(C)(C)C)n2c(=O)c(-c3cc4ccccc4[nH]3)nc3ccccc32)cc1 (centres undefined),nt,i,41*,nt,nt,40*,64*
O=C(Nc1ccc(F)cc1)C(c1cccc(F)c1)N1CCN(c2cccc(C(F)(F)F)n2)CC1 (centres undefined),nt,i,5,nt,nt,nt,nt
O=C1C=C(c2c(O)ccc3ccccc23)c2ccccc2C1=O,-5,?,21*,nt,129,15,-11
O=C(Nc1ccc(F)cc1)c1cc(Cl)sc1Cl,-14,i,-9,-18,104,nt,nt

# High-throughput results deposited in PubChem BioAssay by several laboratories.
